In the supplement of paper PMC3545927:
The list shows a part of the results. No count for the full screen is at hand.

Biological target: furin, P09958
Assay: furin cleavage Z-score vs untreated control; higher = more cleavage, active = 3.5 or more, inactive = 1 or less, 8 variable residues between constant flanks
In short: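 Peptides 8 residues long, fused to a cDNA oligonucleotide, were fixed to magnetic beads by the N-terminus and exposed to purified furin. The 0.01 ml reactions contained 50 mM HEPES pH 7.5 with CaCl2 and NaCl at 1:10 enzyme:substrate and ran 7.5, 15 or 30 min. For the cleavage Z-score, log counts of sequenced released DNA were compared with furin-free reactions, lowess-adjusted and scaled by median absolute deviation.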

Chain of furin, P09958 (P09958 whole entry): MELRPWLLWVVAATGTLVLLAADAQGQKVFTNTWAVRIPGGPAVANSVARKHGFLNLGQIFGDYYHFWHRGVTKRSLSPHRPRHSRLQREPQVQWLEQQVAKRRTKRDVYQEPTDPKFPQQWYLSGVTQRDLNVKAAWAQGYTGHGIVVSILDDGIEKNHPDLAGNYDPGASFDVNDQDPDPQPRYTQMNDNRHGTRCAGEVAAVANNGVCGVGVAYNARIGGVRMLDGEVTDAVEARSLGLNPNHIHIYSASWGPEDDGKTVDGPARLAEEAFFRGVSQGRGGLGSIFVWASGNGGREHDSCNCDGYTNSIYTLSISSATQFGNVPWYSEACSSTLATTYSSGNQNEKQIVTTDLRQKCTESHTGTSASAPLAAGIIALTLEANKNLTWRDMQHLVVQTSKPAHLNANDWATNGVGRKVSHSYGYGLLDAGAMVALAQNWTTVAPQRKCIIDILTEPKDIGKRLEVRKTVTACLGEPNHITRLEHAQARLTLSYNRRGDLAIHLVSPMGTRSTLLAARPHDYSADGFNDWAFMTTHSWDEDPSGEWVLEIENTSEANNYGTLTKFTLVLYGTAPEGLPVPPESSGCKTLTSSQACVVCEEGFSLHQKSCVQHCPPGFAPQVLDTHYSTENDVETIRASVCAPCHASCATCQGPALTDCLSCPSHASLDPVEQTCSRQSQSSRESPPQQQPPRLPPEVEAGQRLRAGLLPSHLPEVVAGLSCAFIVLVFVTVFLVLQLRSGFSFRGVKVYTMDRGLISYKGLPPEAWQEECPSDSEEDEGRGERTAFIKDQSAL

Row | Sequence | furin cleavage Z-score (7.5 min) | furin cleavage Z-score (15 min) | furin cleavage Z-score (30 min)
1 | CANEMEECSQAGNASASA [HC1801] | -0.962 (inactive) | 0.682 (inactive) | -0.461 (inactive)
2 | CAETVTSTWVAGNASASA [HC2178] | -0.174 (inactive) | 0.0107 (inactive) | 0.00907 (inactive)
3 | CAVGGVEHRLAGNASASA [HC477] | 0.551 (inactive) | 1.48 | 0.304 (inactive)
4 | CAVQVRGKRLAGNASASA [FS-312] | 6.21 (active) | 7.9 (active) | 7.68 (active)
5 | CAARRRRKRLAGNASASA [FS-9] | 9.78 (active) | 12.2 (active) | 9.85 (active)
6 | CAQQELRKRLAGNASASA [FS-1390] | 0.809 (inactive) | 0.166 (inactive) | 1.43
7 | CARRATLKRSAGNASASA [FS-624] | 3.99 (active) | 5.42 (active) | 4.76 (active)
8 | CANKVRAKRSAGNASASA [FS-618] | 10.6 (active) | 10.4 (active) | 8.36 (active)
9 | CARRRRDSRSAGNASASA [FS-1267] | 9.84 (active) | 9.21 (active) | 7.48 (active)
10 | CAGQPGLKRSAGNASASA [FS-1203] | -1.59 (inactive) | 1.19 | -2.33 (inactive)
11 | CARRRRRKESAGNASASA [FS-2298] | 2.91 | 3.94 (active) | 2.81
12 | CAVFSRDSRSAGNASASA [FS-103] | 2.25 | 0.692 (inactive) | 2.36
13 | CAKGWRLLAPAGNASASA [HC671] | 0.0408 (inactive) | 0.181 (inactive) | -0.469 (inactive)
14 | CALPINALSNAGNASASA [HC1381] | 0.137 (inactive) | -0.538 (inactive) | -0.0923 (inactive)
15 | CAFWEGVFTGAGNASASA [HC939] | -1.63 (inactive) | 0.063 (inactive) | -1.49 (inactive)
16 | CATLTCGFADAGNASASA [HC223] | -1.51 (inactive) | -0.777 (inactive) | -0.721 (inactive)
17 | CAEVVTSTIVAGNASASA [HC2224] | 1.34 | 0.923 (inactive) | -0.591 (inactive)
18 | CAIEMEECSQAGNASASA [HC1784] | 0.115 (inactive) | -0.919 (inactive) | -0.409 (inactive)
19 | CARRRRAKRSAGNASASA [FS-1481] | 10 (active) | 9.95 (active) | 7.99 (active)
20 | CAMEECCQHLAGNASASA [HC34] | 0.752 (inactive) | -0.68 (inactive) | 0.844 (inactive)
21 | CAERSRVCRCAGNASASA [FS-123] | -0.711 (inactive) | 0.103 (inactive) | 2.18
22 | CAERSREMRAAGNASASA [FS-1120] | 0.288 (inactive) | 0.367 (inactive) | -1.27 (inactive)
23 | CAHPSRKRRAAGNASASA [FS-132] | 11.3 (active) | 11.3 (active) | 8.53 (active)
24 | CAHYVPESDAAGNASASA [HC1127] | -0.402 (inactive) | -0.697 (inactive) | -1.88 (inactive)
25 | CAHPVREARAAGNASASA [FS-1211] | 3.66 (active) | 5.02 (active) | 5.4 (active)

Row | Sequence | furin cleavage Z-score (7.5 min) | furin cleavage Z-score (15 min) | furin cleavage Z-score (30 min)
26 | CAHPNIEEVAAGNASASA [HC840] | 0.6 (inactive) | -0.828 (inactive) | 0.48 (inactive)
27 | CAERSRKRRAAGNASASA [FS-417] | 11.5 (active) | 10.5 (active) | 7.42 (active)
28 | CAESTRTRRAAGNASASA [FS-1522] | 8.54 (active) | 9.73 (active) | 8.09 (active)
29 | CAMNTPGLPVAGNASASA [HC932] | 0.685 (inactive) | 0.0364 (inactive) | -1.85 (inactive)
30 | CAEVVTSTWGAGNASASA [HC2256] | 0.945 (inactive) | 1.37 | -1.03 (inactive)
31 | CAMQECSQHLAGNASASA [HC1702] | 0.311 (inactive) | 0.512 (inactive) | -0.705 (inactive)
32 | CAEEQKLPINAGNASASA [HC1379] | 0.861 (inactive) | -1.11 (inactive) | -0.462 (inactive)
33 | CASVPCHRPSAGNASASA [HC2317] | 0.746 (inactive) | 0.823 (inactive) | 0.912 (inactive)
34 | CAEFERAPRSAGNASASA [FS-524] | 0.193 (inactive) | 0.266 (inactive) | 0.907 (inactive)
35 | CAREFRAHRSAGNASASA [FS-487] | 1.52 | 0.689 (inactive) | 1.39
36 | CASRKRAPRSAGNASASA [FS-963] | 10.6 (active) | 8.82 (active) | 9.02 (active)
37 | CANATRAPRSAGNASASA [FS-63] | 8.66 (active) | 8.42 (active) | 6.36 (active)
38 | CAIPVRAPRSAGNASASA [FS-442] | 5.71 (active) | 3.56 (active) | 4.32 (active)
39 | CATTPCSGLWAGNASASA [HC1905] | 0.96 (inactive) | 1.01 | -0.0137 (inactive)
40 | CATSTWVLVGAGNASASA [HC989] | -2.25 (inactive) | -0.362 (inactive) | -1.37 (inactive)
41 | CAYSSMPPLEAGNASASA [HC1353] | 0.446 (inactive) | 1.62 | 1.96
42 | CAERVVCCSMAGNASASA [HC2133] | -0.391 (inactive) | 0.896 (inactive) | 0.654 (inactive)
43 | CARQPRPAGVAGNASASA [FS-3041] | -0.899 (inactive) | -0.574 (inactive) | -0.629 (inactive)
44 | CAVGERFRRDAGNASASA [FS-386] | 11.7 (active) | 13 (active) | 8.87 (active)
45 | CARRRRGFRQAGNASASA [FS-2788] | 2.04 | 3.6 (active) | 4.63 (active)
46 | CARFPRGVSRAGNASASA [FS-3247] | -0.934 (inactive) | -0.454 (inactive) | -0.752 (inactive)
47 | CALGARERRDAGNASASA [FS-1226] | 13.9 (active) | 15.5 (active) | 11.8 (active)
48 | CARFPRFVNVAGNASASA [FS-2925] | 3.2 | 3.36 | 7.1 (active)
49 | CAERAPERRDAGNASASA [FS-24] | -2.22 (inactive) | -0.00906 (inactive) | -1.69 (inactive)
